Reference: PubChem BioAssay AID1159580 (chemical genetic matrix, 2015)
Where “and” joins values, the source holds several entries; their conditions need not be identical. Identical values can stand only once. In all, about 5,500 compounds went through this assay and about 2,000 (36%) were called active. Inconclusive results (about 18%) are left out. Rule as the data show it: active = normalized growth mostly below about 0.91 (no sharp cut-off); inconclusive = no clear call, values can overlap the other calls; inactive = mostly above about 0.92. The list shows a part of the results.

Assay: chemical genetic growth profiling, strain panel (AID 1159580);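 also: tested at 20 µM; growth read once vehicle control cultures reached saturation at 30 °C; 1 = growth at the plate median or of vehicle wells; lower values mean less growth of the strain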
Conditions: S. cerevisiae deletion strains, growth OD

## CCCCOC(=O)c1ccc(N)cc1
Locus YAL013W, strain DEP1, stronger effect = lower value
  normalized growth: 0.974 (inactive)
Locus YAL021C, strain ccr4, stronger effect = lower value
  normalized growth: 0.909 (inactive)
Locus YAL026C, strain drs2, stronger effect = lower value
  normalized growth: 0.603 (active)
Locus YAL030W, strain snc1, stronger effect = lower value
  normalized growth: 0.908 (active)
Locus YBL061C, strain skt5, stronger effect = lower value
  normalized growth: 0.71 (active)
Locus YBR009C, strain hhf1, stronger effect = lower value
  normalized growth: 0.849 (active)
Locus YBR021W, strain FUR4, stronger effect = lower value
  normalized growth: 0.948 (inactive)
Locus YBR023C, strain chs3, stronger effect = lower value
  normalized growth: 0.729 (active)
Locus YBR171W, strain sec66, stronger effect = lower value
  normalized growth: 0.884 (active)
Locus YBR229C, strain ROT2, stronger effect = lower value
  normalized growth: 0.993 (inactive)
Locus YBR231C, strain swc5, stronger effect = lower value
  normalized growth: 0.821 (active)
Locus YBR279W, strain paf1, stronger effect = lower value
  normalized growth: 0.897 (active)
Locus YCL011C, strain gbp2, stronger effect = lower value
  normalized growth: 0.891 (active)
Locus YCL016C, strain dcc1, stronger effect = lower value
  normalized growth: 0.86 (active)
Locus YCL029C, strain bik1, stronger effect = lower value
  normalized growth: 0.948 (inactive)
Locus YCL069W, strain vba3, stronger effect = lower value
  normalized growth: 0.886 (active)
Locus YCR088W, strain abp1, stronger effect = lower value
  normalized growth: 0.862 (active)
Locus YDL005C, strain med2, stronger effect = lower value
  normalized growth: 0.949 (inactive)
Locus YDL035C, strain GPR1, stronger effect = lower value
  normalized growth: 0.951 (inactive)
Locus YDL040C, strain nat1, stronger effect = lower value
  normalized growth: 0.932 (active)
Locus YDL074C, strain BRE1, stronger effect = lower value
  normalized growth: 0.869 (inactive)
Locus YDL101C, strain DUN1, stronger effect = lower value
  normalized growth: 0.975 (inactive)
Locus YDL134C, strain PPH21, stronger effect = lower value
  normalized growth: 0.969 (inactive)
Locus YDL185W, strain tfp1, stronger effect = lower value
  normalized growth: 0.959 (inactive)
Locus YDL192W, strain arf1, stronger effect = lower value
  normalized growth: 0.886 (active)
Locus YDR001C, strain nth1, stronger effect = lower value
  normalized growth: 0.904 (active)
Locus YDR069C, strain doa4, stronger effect = lower value
  normalized growth: 0.916 (inactive)
Locus YDR101C, strain arx1, stronger effect = lower value
  normalized growth: 0.898 (active)
Locus YDR137W, strain rgp1, stronger effect = lower value
  normalized growth: 0.453 (active)
Locus YDR150W, strain NUM1, stronger effect = lower value
  normalized growth: 0.988 (inactive)
Locus YDR159W, strain sac3, stronger effect = lower value
  normalized growth: 0.751 (active)
Locus YDR162C, strain NBP2, stronger effect = lower value
  normalized growth: 0.801 (active)
Locus YDR195W, strain ref2
  normalized growth: 1.14 (inactive)
Locus YDR297W, strain sur2, stronger effect = lower value
  normalized growth: 0.92 (active)
Locus YDR318W, strain mcm21, stronger effect = lower value
  normalized growth: 0.897 (active)
Locus YDR334W, strain swr1, stronger effect = lower value
  normalized growth: 0.914 (inactive)
Locus YDR335W, strain msn5, stronger effect = lower value
  normalized growth: 0.858 (active)
Locus YDR388W, stronger effect = lower value
  normalized growth: 0.911 (active)
Locus YDR392W, strain spt3, stronger effect = lower value
  normalized growth: 0.484 (active)
Locus YDR502C, strain sam2, stronger effect = lower value
  normalized growth: 0.911 (active)
Locus YEL003W, strain gim4, stronger effect = lower value
  normalized growth: 0.888 (active)
Locus YEL037C, strain rad23, stronger effect = lower value
  normalized growth: 0.928 (inactive)
Locus YEL061C, strain CIN8 (second series), stronger effect = lower value
  normalized growth: 0.895 (active)
Locus YEL061C, strain CIN8, stronger effect = lower value
  normalized growth: 0.974 (inactive)
Locus YER015W, strain faa2, stronger effect = lower value
  normalized growth: 0.864 (active)
Locus YER016W, strain bim1, stronger effect = lower value
  normalized growth: 0.877 (active)
Locus YER110C, stronger effect = lower value
  normalized growth: 0.922 (inactive)
Locus YER111C, strain swi4, stronger effect = lower value
  normalized growth: 0.896 (active)
Locus YER155C, strain BEM2 (second series), stronger effect = lower value
  normalized growth: 0.203 (active)
Locus YER155C, strain BEM2, stronger effect = lower value
  normalized growth: 0.969 (inactive)
Locus YER167W, strain BCK2, stronger effect = lower value
  normalized growth: 0.906 (inactive)
Locus YFR010W, strain ubp6, stronger effect = lower value
  normalized growth: 0.924 (inactive)
Locus YGL078C, strain dbp3, stronger effect = lower value
  normalized growth: 0.96 (inactive)
Locus YGL086W, strain mad1, stronger effect = lower value
  normalized growth: 0.927 (active)
Locus YGL167C, strain pmr1, stronger effect = lower value
  normalized growth: 0.927 (inactive)
Locus YGL173C, strain kem1, stronger effect = lower value
  normalized growth: 0.876 (active)
Locus YGL227W, strain vid30, stronger effect = lower value
  normalized growth: 0.893 (active)
Locus YGL240W, strain doc1, stronger effect = lower value
  normalized growth: 0.666 (active)
Locus YGL248W, strain PDE1, stronger effect = lower value
  normalized growth: 0.996 (inactive)
Locus YGL253W, strain hxk2, stronger effect = lower value
  normalized growth: 0.869 (active)
Locus YGR078C, strain PAC10, stronger effect = lower value
  normalized growth: 0.89 (inactive)
Locus YGR135W, strain pre9, stronger effect = lower value
  normalized growth: 0.865 (active)
Locus YGR229C, strain SMI1, stronger effect = lower value
  normalized growth: 0.608 (active)
Locus YGR252W, strain gcn5, stronger effect = lower value
  normalized growth: 0.743 (active)
Locus YHR013C, strain ard1, stronger effect = lower value
  normalized growth: 0.856 (inactive)
Locus YHR027C, strain rpn1, stronger effect = lower value
  normalized growth: 0.908 (active)
Locus YHR030C, strain SLT2, stronger effect = lower value
  normalized growth: 0.637 (active) and 0.942 (inactive)
Locus YHR079C, strain IRE1 (second series), stronger effect = lower value
  normalized growth: 0.935 (inactive)
Locus YHR079C, strain IRE1, stronger effect = lower value
  normalized growth: 0.993 (inactive)
Locus YHR094C, strain hxt1, stronger effect = lower value
  normalized growth: 0.961 (inactive)
Locus YHR129C, strain ARP1, stronger effect = lower value
  normalized growth: 0.984 (inactive)
Locus YHR142W, strain chs7, stronger effect = lower value
  normalized growth: 0.495 (active)
Locus YHR200W, strain rpn10, stronger effect = lower value
  normalized growth: 0.933 (inactive)
Locus YIL066C, strain RNR3, stronger effect = lower value
  normalized growth: 0.925 (inactive)
Locus YIL073C, strain SPO22, stronger effect = lower value
  normalized growth: 0.85 (inactive)
Locus YIL125W, strain kgd1, stronger effect = lower value
  normalized growth: 0.967 (inactive)
Locus YIR030C, strain dcg1, stronger effect = lower value
  normalized growth: 0.946 (inactive)
Locus YJL092W, strain hpr5, stronger effect = lower value
  normalized growth: 0.872 (active)
Locus YJL095W, strain BCK1 (second series), stronger effect = lower value
  normalized growth: 0.278 (active)
Locus YJL095W, strain BCK1, stronger effect = lower value
  normalized growth: 0.511 (active) and 0.971 (inactive)
Locus YJL115W, strain asf1, stronger effect = lower value
  normalized growth: 0.907 (inactive)
Locus YJL129C, strain trk1, stronger effect = lower value
  normalized growth: 0.769 (active)
Locus YJL134W, strain LCB3, stronger effect = lower value
  normalized growth: 0.985 (inactive)
Locus YJL154C, strain vps35, stronger effect = lower value
  normalized growth: 0.906 (active)
Locus YJL164C, strain tpk1, stronger effect = lower value
  normalized growth: 0.871 (active)
Locus YJL166W, strain qcr8, stronger effect = lower value
  normalized growth: 0.825 (active)
Locus YJL168C, strain set2, stronger effect = lower value
  normalized growth: 0.953 (inactive)
Locus YJL187C, strain SWE1 (second series), stronger effect = lower value
  normalized growth: 0.93 (inactive)
Locus YJL187C, strain SWE1, stronger effect = lower value
  normalized growth: 0.919 (active)
Locus YJR043C, strain POL32, stronger effect = lower value
  normalized growth: 0.871 (inactive)
Locus YJR066W, strain TOR1, stronger effect = lower value
  normalized growth: 0.949 (inactive)
